# Screening results deposited in PubChem BioAssay by National Center for Advancing Translational Sciences (NCATS).
# KB-V1 cytotox: KB-V1 MDR subline cytotoxicity; KB-V1 MDR cells viability, CellTiter-Glo, 72 h; Potency, µM (highest dose often 46.1 µM), most hits filed as cytotoxic; hit rate 3.4% among 400,000; AID 1347076; also: nearly all actives have a fitted effect of over 60% in size
#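 Cytotoxicity via CellTiter-Glo luminescence after 72 h compound exposure at 37 degrees C. Cells: drug-selected KB-V1 line, DMEM phenol-red free plus 10% FBS. Compounds tested at multiple concentrations; normalized data fitted to concentration-effect curves.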
# HT1080 IDH1KD tx: toxicity to HT-1080 IDH1 knockdown cells (counter line); HT-1080 IDH1 knockdown viability, ATP luminescence, 48 h; Potency, µM (series often up to 46.1 µM), usual class: cytotoxic; hit rate 2% among 360,000; AID 686971
#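 Viability of IDH1-knockdown HT-1080 fibrosarcoma cells was assessed by CellTiter-Glo after 48 h at 37 °C with titrated compound; concentration-effect curves were classified by fit quality and response size.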
# HT1080NT lethal: kills 2HG-producing HT-1080-NT fibrosarcoma cells; AID 686970; hit rate 1.6% among 360,000; HT-1080-NT fibrosarcoma viability, CellTiter-Glo ATP luminescence, 48 h; Potency, µM (titrated, usually from 46.1 µM), hits mostly cytotoxic;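 also: NT is the 2HG producing partner of a matched IDH1 knockdown line; nearly all actives have a fitted effect of over 55% in size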
#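 Read-out is CellTiter-Glo luminescence after 10 minutes at room temperature, following 48 hours' compound treatment of HT-1080-NT cells (750 cells/well, RPMI, 5% FBS, 37 degrees C).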
# DT40 TDP1 no CPT: qHTS for Inhibitors of human tyrosyl-DNA phosphodiesterase 1 (TDP1): qHTS in cells in absence of CPT; Potency, µM (series often up to 46.2 µM), most hits filed as inhibitors; hit rate 15% among 420,000; DT40 Tdp1-/- hTDP1 cells, no CPT, ATP luminescence, 48 h; also: nearly all actives have a fitted effect of over 55% in size
#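 Chicken DT40 Tdp1-/- cells complemented with human TDP1, screened without camptothecin (DMSO vehicle only), 400 cells/well. Compounds pin-transferred, cells incubated at 37 °C for at least 48 hr. Growth read as ATP-dependent luminescence (CellTiter-Glo, 30 min at RT).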
# KB-3-1 cytotox: kills parental KB-3-1 adenocarcinoma cells. KB-3-1 viability, CellTiter-Glo ATP luminescence, 72 h. Potency, µM (titrated, usually from 46.1 µM), hits mostly cytotoxic. hit rate 1.4% among 400,000; also: nearly all actives have a fitted effect of over 60% in size
#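 Screening of KB-3-1 cells (DMEM, 10% FBS, phenol-red free) ran from lowest to highest compound concentration; after 72 h at 37 °C viability was read luminescently and curves fitted.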
# TDP1 cell CPT: DT40-hTDP1 cell growth loss with CPT | chicken DT40 Tdp1-/-;hTDP1 cells + 20 nM CPT, ATP luminescence, 48 h | Potency, µM (series often up to 46.2 µM), most hits filed as inhibitors | hit rate 12% among 420,000 | AID 686979; also: nearly all actives have a fitted effect of over 55% in size
#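 Chicken DT40 Tdp1-/- cells complemented with human TDP1, 400 cells/well, exposed to compounds plus 20 nM camptothecin for at least 48 h at 37 C; viability read as ATP content by CellTiter-Glo luminescence.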
# A number is an active result; 0 = inactive; ? = inconclusive; - = no result shown; ! = not active in a repeat; [ ] = another dose, or the depositor's remark. Sampled rows, rich in hits. Any-hit rate of the full collection: about 19%. Calls follow the shape of the dose curve; as a rule, active = well fitted curve in the direction sought with a large enough effect; inconclusive = small, poorly fitted or top-dose-only effect, or another doubt; inactive = no such curve, though single readings can be large; an effect the other way counts as inactive or inconclusive.
SMILES,KB-V1 cytotox,HT1080 IDH1KD tx,HT1080NT lethal,DT40 TDP1 no CPT,KB-3-1 cytotox,TDP1 cell CPT
CCOc1cccc(C(=O)Nc2ccc3oc(-c4ccncc4)nc3c2)c1,0,-,-,?,0,?
COc1cccc(NC(=O)c2ccc(S(=O)(=O)NCc3cccnc3)cc2)c1,18µM,0,0,?,0,?
O=C(NCC(c1ccco1)N1CCc2ccccc21)c1ccccc1F (configuration not stated),?,0,0,?,0,0
COCCn1c(SCc2ccc(Cl)cc2)nc2c1c(=O)[nH]c(=O)n2C,?,?,0,?,0,0
COc1ccccc1NC(=O)CC1CCCC1,0,0,0,0,0,0
O=C(c1ccc2ccccc2c1)N1CCN(S(=O)(=O)/C=C/c2ccccc2)CC1,0,0,0,26µM,0,16µM
O=C(CC(C(=O)O)c1cccc(Cl)c1)c1ccccc1 (configuration not stated),0,0,0,0,0,0
Cc1cc(C)n(-c2nc3ccccc3s2)n1,0,0,0,0,0,0
COc1cc(NC(=O)Nc2nnc([C@H]3C[C@H](O)[C@@H](CO)O3)s2)cc(OC)c1OC,0,0,0,0,0,0
c1ccc2[nH]c(CCCCCc3nc4ccccc4[nH]3)nc2c1,0,?,0,?,0,?
O=C(C[n+]1cccc2cc(Cl)ccc21)c1cccc([N+](=O)[O-])c1,?,-,-,?,0,0
CCOc1ccc(NC(=O)CSc2nc3ccccc3nc2N2CCOCC2)cc1,0,0,0,13µM,?,21µM
CCOC(=O)C1(Cc2cccc(F)c2)CCN(Cc2c(C)nn(CC)c2C)CC1,0,0,0,?,0,23µM
CC(C)=NN/C(N)=N/C(=S)Nc1ccc(C)cc1,0,0,0,?,0,?
O=C(NCC12CC3CC(CC(C3)C1)C2)c1cc2nc(-c3ccc(Cl)cc3)cc(C(F)(F)F)n2n1,0,-,-,-,0,-
NNC(=O)c1cc(-c2ccc(N)cc2)nc2ccc(Br)cc12,0,0,0,15µM,0,?
CCOC(=O)c1c(C)[nH]c(C(=O)OCC(O)=C(C#N)c2nc3ccccc3[nH]2)c1C,?,?,?,?,0,?
Nc1nc2c(F)cccc2s1,0,0,0,0,0,0
COc1cccc(S(=O)(=O)NCc2ccc(C(=O)Nc3cccc(Cl)c3)cc2)c1,?,0[9.24 µM],?,26µM,?,21µM
O=C(NCc1cccs1)c1ccc(CSc2nc3cccnc3n2Cc2ccccc2F)cc1,0,-,-,23.1µM,0,?
CC(=O)/C(C#N)=C1\NC(=O)C(Cc2ccc(F)cc2)S1 (configuration not stated),0,0,0,1.3µM,?,?
COc1cccc(NC(=S)N2CCC(Cc3ccccc3)CC2)c1,0,0,0,?,0,20.6µM
O=C(Nc1ccc(OC(F)(F)F)cc1)N1CCc2nc(NCc3cccc(Oc4ccccc4)c3)ncc2C1,13µM,23.1µM,?,20.6µM,?,18.4µM
Cc1ccc(NC(=O)C(C)OC(=O)c2n[nH]c3ccccc23)cc1 (configuration not stated),?,0,0,0,0,0
COc1ccccc1CCn1c(=O)c(C)nc2cncnc21,-,-,-,?,-,0
SMILES,KB-V1 cytotox,HT1080 IDH1KD tx,HT1080NT lethal,DT40 TDP1 no CPT,KB-3-1 cytotox,TDP1 cell CPT
C#CCNC(=O)C1=C[C@@H](c2ccc(Br)cc2)[C@H](CCCO)[C@@H](OCC)O1,0,0,0,15µM,0,15µM
c1coc(CNc2nc(N3CCCCC3)nc3ccccc23)c1,?,?,?,18.4µM,?,25.9µM
Cc1ccc(NC(=O)CCc2nc(-c3ccccc3F)no2)c(C)c1,0,-,-,?,0,?
COc1cccc(C2CC(=O)C3=C(C2)Nc2ccccc2N(C(=O)CCC(=O)O)C3c2ccc(F)cc2)c1 (configuration not stated),0,0,0,0,0,0
COc1ccc(NC(=O)COc2cc(O)c3c(c2)OC(C)(C)CC3=O)cc1,0,0,0,?,0,?
Cc1[nH]n(-c2ccccc2)c(=O)c1C(=O)Nc1ccccc1,0,0,0,16µM,0,8.2µM
O=C(CSc1nnc2scc(-c3ccccc3)n12)N1CCN(Cc2ccccc2)CC1,5.8µM,0,0,?,0,0
Cc1cc(C)c2c(=N)c3ccccc3n(CCCCCCCCn3c4ccccc4c(=N)c4c(C)cc(C)nc43)c2n1,0,?,0,?,?,10µM
Cn1c(-n2cccc2)c(-c2c(-c3ccccc3)[nH]c3c2c(=O)n(C)c(=O)n3C)c(=O)n(C)c1=O,0,-,-,0,0,0
Cc1nc(N2CCCC2)ncc1C(=O)Nc1ccc(F)cc1F,0,-,-,0,0,0
O=[N+]([O-])c1ccc(Oc2cccnc2)c([N+](=O)[O-])c1,0,?,?,5.8µM,?,4.1µM
O=c1c2ccccc2nc2c3ccccc3c(NCc3ccco3)nn12,?,0,0,20.6µM,0,?
Cc1ccc(CNC(=O)C(=O)NCC(c2ccc3c(c2)OCO3)N2CCOCC2)cc1 (configuration not stated),-,-,-,0,-,0
Cc1cccc(NS(=O)(=O)c2ccc3c(c2)CCN3C(=O)C2CCC2)c1,?,-,-,18.4µM,?,18.4µM
O=C(Cn1ccc2cc(S(=O)(=O)N3CCCC3)ccc21)NCCc1ccccc1,0,0,0,23µM,0,?
Cc1ccc(CN2CC(C(=O)N(Cc3nnc(-c4ccccc4Cl)o3)C3CC3)CC2=O)cc1 (configuration not stated),?,0,0,0,0,0
COc1cc(OC)cc(C(=O)N2CCCC(n3cc(C(=O)NCC(C)C)nn3)C2)c1 (configuration not stated),-,-,-,0,-,0[9.04 µM]
COc1ccc(-c2noc(CCCC(=O)N3CCOCC3)n2)cc1,0,0,0,?,0,?
FC(F)(F)c1cccc(NC(=S)Nc2cccc(NC(=S)Nc3cccc(C(F)(F)F)c3)n2)c1,?,23µM,?,21µM,?,29µM
COc1ccc(-c2c(N)nnc3c2[nH]c2ccccc23)cc1OC,0,0,0,21µM,0,?
CCOC(=O)C1(CCOc2ccccc2)CCN(Cc2ccc(O)c(OC)c2)CC1,0,0,0,18.4µM,0,?
CCOC(=O)C(=N/O)/C(C)=N/NC(=O)C(=O)Nc1ccc(Cl)cc1,0,0,0,2.1µM,0,4.1µM
